Consider 23 molecules from the supplement of paper PMC6805474.

For test [1], the system named is Schistosoma mansoni schistosomula (NMRI). Description: phenotypic severity score (0-4); higher = more antischistosomal effect, active = 2 or more. The note with it: 10 µM.
Test [2] concerns Schistosoma mansoni schistosomula (Liberian). As to the kind of experiment: drug effect (1 - score/DMSO control score) (fraction); higher = more antischistosomal effect, active = 0.5 or more; extreme values may be limits of the assay. The conditions noted are these: 10 µM. In short, it runs like this: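 Drug effect was calculated by comparing the mean score of the test wells with the mean score of the DMSO wells, and any negative value was set to zero. Duplicate wells of 50 Liberian-strain S. mansoni schistosomula, mechanically transformed from cercariae and pre-incubated at least 12 h, received 10 µM compound in Medium 199 with 5% FCS at 37 °C, 5% CO2, with 0.1% DMSO in the comparison wells. Visual scoring at 10× took place at 24, 48 and 72 h on a quarter-point scale from 3 (normal) to 0 (dead), and a plate counted only if its DMSO wells averaged at least 2.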

Structures are written as SMILES. A number with no mark means an inactive call.
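For phenotypic severity score (0-4) in this document: visual microscopic scoring of shape, motility and density changes versus 0.5% DMSO solvent controls, one point per descriptor, degeneracy or death scored 4, mean of duplicate wells.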

For the molecule `COc1cccc(-c2cc3c(Nc4cccnc4)nccc3[nH]2)c1`, the phenotypic severity score in test [1] (24 h), in test [1] (48 h) and in test [1] (72 h) was 0 in each case. Besides, the values for the drug effect in test [2] (24 h), in test [2] (48 h) and in test [2] (72 h) were 0.1, 0.135 and 0.152, respectively.

`CCc1nc2ccc(C(=O)NCc3ccc4c(c3)OCO4)cn2c1N(C)Cc1cccs1`: the phenotypic severity score in test [1] (24 h), in test [1] (48 h) and in test [1] (72 h) was 0 in each case. Moreover, the drug effect in test [2] (24 h) is less than 0; in test [2] (48 h) it was 0.1; in test [2] (72 h) it was 0.167.

For the molecule `COc1ccc(-c2nnc3ccc(-c4cccc(C(C)C)c4)cn23)cc1OC`, the phenotypic severity score in test [1] (24 h) was 0; in test [1] (48 h), 2 (active); in test [1] (72 h), 0. Moreover, the figures for the drug effect in test [2] (24 h), in test [2] (48 h) and in test [2] (72 h) were 0.1, 0.167 and 0.278, respectively.

In the case of `O=C(Nc1ccccc1)c1ccc(-c2cc3ccncc3cc2OC2CCNCC2)s1`, the phenotypic severity score in test [1] (24 h), in test [1] (48 h) and in test [1] (72 h) was 0 throughout. Besides, the drug effect in test [2] (24 h) was 0.15; in test [2] (48 h), 0.459; in test [2] (72 h), 0.455.

`O=C(Cn1ccnc1[N+](=O)[O-])NCc1ccccc1`: the phenotypic severity score in test [1] (24 h), in test [1] (48 h) and in test [1] (72 h) was 0 in each case. The drug effect in test [2] (24 h) is 0.15; in test [2] (48 h), 0.243; in test [2] (72 h) it was 0.222.

For the molecule `Cc1ccccc1CN1CCC(O)(c2ccc(Cl)c(C(F)(F)F)c2)CC1`, the figures for the phenotypic severity score in test [1] (24 h), in test [1] (48 h) and in test [1] (72 h) were 2 (active), 0 and 1, respectively. Also, the values for the drug effect in test [2] (24 h), in test [2] (48 h) and in test [2] (72 h) were 0.1, 0.0556 and 0.188, respectively.

For `CCN(CC)S(=O)(=O)c1ccc(C(=O)Nc2cc(C)nn2-c2nc(C)c(C)c(=O)[nH]2)cc1`, the phenotypic severity score in test [1] (24 h), in test [1] (48 h) and in test [1] (72 h) was 0 each time. In addition, the drug effect in test [2] (24 h) is 0.1; in test [2] (48 h), less than 0; in test [2] (72 h) it was less than 0.

As for `O=C1N(Cc2cc3ccccc3s2)CC2CN(Cc3ccccc3)CCN12` (stereo not given), the phenotypic severity score in test [1] (24 h), in test [1] (48 h) and in test [1] (72 h) was 0 in each case. Besides, the results for the drug effect in test [2] (24 h), in test [2] (48 h) and in test [2] (72 h) were 0.182, 0.3 and 0.236, respectively.

With `O=C(c1[nH]nc2c1CCCC2)N1CCN(Cc2ccc3c(c2)OCO3)CC1`, the phenotypic severity score in test [1] (24 h), in test [1] (48 h) and in test [1] (72 h) was 0 each time. Moreover, the results for the drug effect in test [2] (24 h), in test [2] (48 h) and in test [2] (72 h) were 0.0909, 0.25 and 0.236, respectively.

On to `CCOc1ccc(OCC(=O)Nc2cc(C)cc(C)c2)cc1`, for which the phenotypic severity score in test [1] (24 h), in test [1] (48 h) and in test [1] (72 h) was 0 throughout. For the same molecule, the drug effect in test [2] (24 h) was 0.0909; in test [2] (48 h), 0.05; in test [2] (72 h), 0.158.

For the molecule `CCC(NC(=O)c1ccccc1NC(=O)c1ccc(C)cc1)C(=O)OC` (stereo not given), the phenotypic severity score in test [1] (24 h) was 0; in test [1] (48 h) it was 1; in test [1] (72 h), 1. The drug effect in test [2] (24 h) was 0.2; in test [2] (48 h), 0.167; in test [2] (72 h) it was 0.25.

`CCCNC(=O)N1CCC2(CC1)CC(=O)c1cc(C)ccc1O2`: the phenotypic severity score in test [1] (24 h), in test [1] (48 h) and in test [1] (72 h) was 0 each time. Also, the drug effect in test [2] (24 h) was 0.1; in test [2] (48 h), 0.15; in test [2] (72 h) it was 0.111.

For `CCCn1nnc(NC(=O)COc2ccc(C3CCCCC3)cc2)n1`, the phenotypic severity score in test [1] (24 h), in test [1] (48 h) and in test [1] (72 h) was 0 throughout. Further, the drug effect is 0.136 in test [2] (24 h), 0.2 in test [2] (48 h) and 0.182 in test [2] (72 h).

With `Nc1ncnc2c1ncn2[C@@H]1O[C@H](COS(=O)(=O)NC(=O)c2ccccc2O)[C@@H](O)[C@H]1O`, the phenotypic severity score in test [1] (24 h), in test [1] (48 h) and in test [1] (72 h) was 0 in each case. The values for the drug effect in test [2] (24 h), in test [2] (48 h) and in test [2] (72 h) were 0.1, 0.111 and 0.125, respectively.

In the case of `COc1cc(Br)cc2cc(C(=O)Nc3cccc(C(F)(F)F)c3)c(=O)oc12`, the phenotypic severity score in test [1] (24 h), in test [1] (48 h) and in test [1] (72 h) was 0 each time. The drug effect was 0.1 in test [2] (24 h), 0.0556 in test [2] (48 h) and 0.0556 in test [2] (72 h).

Regarding `COc1ccc(C2=NN(C3CCCCCC3)C(=O)C2(C)C)cc1OCc1ccccn1`, the drug effect was 0.273 in test [2] (24 h), 0.4 in test [2] (48 h) and 0.4 in test [2] (72 h).

With `CS(=O)(=O)N1CCC(Cn2nc(Cc3cccc4ccccc34)c3c(N)ncnc32)CC1`, the phenotypic severity score in test [1] (24 h), in test [1] (48 h) and in test [1] (72 h) was 0 throughout. The drug effect in test [2] (24 h) was 0.1; in test [2] (48 h), 0.568 (active); in test [2] (72 h), 0.636 (active).

For `Nc1nc2ccc(-c3cncc(Oc4ccc(F)cc4)c3)cc2[nH]1`, the phenotypic severity score was 2 (active) in test [1] (24 h), 1 in test [1] (48 h) and 1 in test [1] (72 h). In addition, the drug effect in test [2] (24 h) is 0.3; in test [2] (48 h) it was 0.556 (active); in test [2] (72 h), 0.688 (active).

With `Cc1cc(O)nc(-n2nc(C)cc2C)n1`, the phenotypic severity score in test [1] (24 h), in test [1] (48 h) and in test [1] (72 h) was 0 in each case. The drug effect in test [2] (24 h) was 0.15; in test [2] (48 h), 0.243; in test [2] (72 h), 0.576 (active).

Consider `CC(=O)NC[C@@H]1CN(c2ccc(N3CCOCC3)c(F)c2)C(=O)O1`, for which the phenotypic severity score in test [1] (24 h), in test [1] (48 h) and in test [1] (72 h) was 0 throughout. Further, the drug effect in test [2] (24 h) is 0.227; in test [2] (48 h) it was 0.2; in test [2] (72 h) it was 0.182.

For the molecule `CC(=O)N(CCN(C(=O)c1ccc(F)cc1)c1ccccc1)c1ccccc1`, the phenotypic severity score in test [1] (24 h) is 1; in test [1] (48 h), 0; in test [1] (72 h), 0. In addition, the values for the drug effect in test [2] (24 h), in test [2] (48 h) and in test [2] (72 h) were 0.1, 0.027 and 0.0909, respectively.

In the case of `CC1CCCN(C(=O)C(C)Nc2cc(Cl)ccc2N2CCOCC2)C1` (stereo not given), the phenotypic severity score in test [1] (24 h), in test [1] (48 h) and in test [1] (72 h) was 0 each time. Besides, the results for the drug effect in test [2] (24 h), in test [2] (48 h) and in test [2] (72 h) were 0.15, 0.222 and 0.375, respectively.

In the case of `CS(=O)(=O)N1CCC(CCn2nc(Cc3cccc4ccccc34)c3c(N)ncnc32)CC1`, the phenotypic severity score in test [1] (24 h), in test [1] (48 h) and in test [1] (72 h) was 0 in each case. The drug effect in test [2] (24 h) was 0.273; in test [2] (48 h) it was 0.45; in test [2] (72 h) it was 0.509 (active).
